# Key:
# [1] = target: T1, Methionyl-tRNA synthetase, putative (Leishmania donovani (strain BPK282A1)) (UniProt E9BF75); assay: Leishmania donovani Methionine tRNA synthetase (LdMetRS):v7. Dose response assay; type: functional; parameters: conc 80 nM, time 150 minutes
# T1 sequence (whole entry): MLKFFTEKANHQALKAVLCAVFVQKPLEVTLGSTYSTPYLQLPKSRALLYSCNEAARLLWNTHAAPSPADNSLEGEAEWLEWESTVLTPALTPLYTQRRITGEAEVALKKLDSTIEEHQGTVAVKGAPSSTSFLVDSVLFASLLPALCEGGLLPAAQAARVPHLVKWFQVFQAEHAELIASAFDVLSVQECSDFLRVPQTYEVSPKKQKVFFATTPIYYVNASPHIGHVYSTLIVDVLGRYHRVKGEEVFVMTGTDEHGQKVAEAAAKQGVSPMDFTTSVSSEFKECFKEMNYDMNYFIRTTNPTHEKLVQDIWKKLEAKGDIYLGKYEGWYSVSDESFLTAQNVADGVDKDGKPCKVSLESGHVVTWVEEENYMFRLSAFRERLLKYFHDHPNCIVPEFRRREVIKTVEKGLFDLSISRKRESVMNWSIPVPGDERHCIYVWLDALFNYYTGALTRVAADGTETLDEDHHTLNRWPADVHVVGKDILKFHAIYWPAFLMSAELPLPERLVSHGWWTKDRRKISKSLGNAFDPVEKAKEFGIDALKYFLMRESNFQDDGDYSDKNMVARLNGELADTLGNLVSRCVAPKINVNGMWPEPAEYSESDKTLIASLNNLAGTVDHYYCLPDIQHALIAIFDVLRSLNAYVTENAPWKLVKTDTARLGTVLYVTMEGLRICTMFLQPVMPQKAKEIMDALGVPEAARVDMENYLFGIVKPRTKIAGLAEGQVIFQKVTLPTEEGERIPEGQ
# [2] = target: AMP-activated protein kinase, AMPK (Homo sapiens) (UniProt P54646+O43741+P54619+Q9UGJ0+Q9Y478+Q13131+Q9UGI9); assay: AMP-dependent Kinase enzyme assay. An in vitro enzyme assay that detects ADP turnover that is directly proportional to AMPK activity. This uses naive AMPK that is activated during the assay with MK-8722; type: functional; parameters: scale not given: direction of the effect not stated beside the values; conditions: 30 µM
smiles,measurement,setting,value
Cc1nn(C)c(C)c1CCn1cncc1-c1ccc2c(c1)CC(C)N2C (centres undefined),PXC50,"[1]; BOTTOM 5.604710013, HILLSLOPE 1.073782549, MAX_EFFECT 50.43327556, TOP 78.0664514",4.19
same,PXC50,[1]; MAX_EFFECT 34.22818792,< 4
same,PXC50,[1]; MAX_EFFECT 37.5,< 4
same,PXC50,[1]; MAX_EFFECT 42.63038549,< 4
same,PXC50,[1]; MAX_EFFECT 45.23364486,< 4
O=C(O)CN1CCC(F)(F)C2(CCN(c3ccccc3)C2)C1 (centres undefined),PXC50,"[1]; BOTTOM 0.682019073, HILLSLOPE 1.183129542, MAX_EFFECT 69.01408451, TOP 100.0",4.25
same,PXC50,"[1]; BOTTOM 1.497780238, HILLSLOPE 1.024260355, MAX_EFFECT 65.37037037, TOP 100.0",4.23
same,PXC50,"[1]; BOTTOM -1.515302198, HILLSLOPE 0.859784414, MAX_EFFECT 63.76811594, TOP 100.0",4.28
same,PXC50,"[1]; BOTTOM -4.436470638, HILLSLOPE 1.966892025, MAX_EFFECT 57.61821366, TOP 100.0",4.1
same,PXC50,"[1]; BOTTOM -10.23367543, HILLSLOPE 2.537985382, MAX_EFFECT 60.54421769, TOP 60.60381795",4.54
O=C(NCc1cnn2cccnc12)c1cccc(CC2CCNCC2)c1,PXC50,"[1]; BOTTOM 2.141206025, HILLSLOPE 1.62116593, MAX_EFFECT 62.52189142, TOP 100.0",4.14
same,PXC50,"[1]; BOTTOM 2.892347169, HILLSLOPE 1.976450586, MAX_EFFECT 93.87755102, TOP 100.0",4.43
same,PXC50,"[1]; BOTTOM 5.673984802, HILLSLOPE 1.822868055, MAX_EFFECT 90.57971014, TOP 100.0",4.44
same,Percent Effect,[2],2.98%
